An excerpt weighted towards active compounds, which were near 13% of everything screened.
CHX counter = counter-screen for Shiga toxin inhibitors: cycloheximide protein synthesis inhibition; cell reporter, cycloheximide protein synthesis inhibition counterscreen; max response, %; 12% of 300,000 active; AID 2314; in the data active = max response mostly above about 13%, no sharp cut-off; inactive = mostly below about 14%; note: read at 38.3 µM for the half of the compounds with a filed dose; 0% is about no effect
HCV inh = inhibitors of hepatitis C virus infection; Huh7.5.1 HCVcc-Cre infection, luciferase reporter, 44 h; Potency, µM (series often up to 41.8 µM), inactives show at the top dose activity change, negative = inhibition, actives largely listed as inhibitors; 3.4% of 340,000 active; AID 651820; active = well fitted inhibition curve with a large enough effect; inconclusive = small, poorly fitted or top-dose-only effect, or another doubt; inactive = no such curve, though single readings can be large or run the other way; note: potency is the fitted concentration of half-maximal effect; % is set by controls: 0 for no effect and ±100 for the full control effect
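Infectious HCV cell culture screen: compound-treated cells (1,000/well, pre-plated 4 h) are infected with HCVcc-Cre at roughly 0.5 moi and grown 44 h. Infection is quantified by luciferase signal after 15 min substrate incubation at room temperature.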
FMDV antiviral = blocks foot and mouth disease virus | FMDV antiviral cell-based qHTS | Potency, µM (titrated, usually from 57.9 µM), for inactives: at the highest dose activity change, negative = inhibition, actives largely listed as inhibitors | 1.2% of 410,000 active | AID 1159524; calls by dose curve; tested in HEK293T cells; note: read-out not given here; potency is the fitted concentration of half-maximal effect; % is set by controls: 0 for no effect and ±100 for the full control effect; nearly all actives have a fitted effect of over 45% in size
Shiga inhibitor = inhibitors of Shiga toxin in Vero cells; inhibition, % at 38.7 µM; 9.2% of 290,000 active; Vero cells, Shiga toxin protein synthesis inhibition reporter; in the data active = inhibition mostly above about 28%, no sharp cut-off; inactive = mostly below about 43%; note: 0% is about no effect
MARV entry inh = blocks Marburg virus binding to or entry into cells | Marburg virus pseudotyped entry inhibition, cell reporter | Potency, µM (titrated, usually from 37.8 µM), for the others: at the highest dose activity change, negative = inhibition, most hits filed as inhibitors | 1.8% of 300,000 active | AID 540276; calls by dose curve; tested in HEK293 cells; note: potency is the fitted concentration of half-maximal effect; % is set by controls: 0 for no effect and ±100 for the full control effect
LASV entry inh = inhibitors of Lassa virus binding or cell entry; 1.2% of 300,000 active; Lassa virus pseudotype entry inhibition, cell reporter; Potency, µM (series often up to 37.9 µM), without a hit: at the top dose activity change, negative = inhibition, usual class: inhibitors; calls by dose curve; tested in HEK293 cells; note: potency is the fitted concentration of half-maximal effect; % is set by controls: 0 for no effect and ±100 for the full control effect; nearly all actives have a fitted effect of over 50% in size
Numbers without * were called inactive; ? = inconclusive; . = no result shown; + = active, no number; [ ] = remark or other dose.

SMILES	CHX counter	HCV inh	FMDV antiviral	Shiga inhibitor	MARV entry inh	LASV entry inh
O=C(/C=C/c1cccs1)c1cc(F)ccc1OC(=O)N1CCOCC1	.	?	22.4µM*	.	-12.6%	-2.9%
CC(C)c1ccc(CNc2ncccn2)cc1	39.5*	2.2%	60.2%	41.7*	0.0%	19.5%
Nc1nc(-c2cccs2)cs1	34.5*	7.0%	.	68.6	24.2%	22.6%
CCn1c2ccccc2c2cc(/C=N/NC(=O)c3cccc(C)c3)ccc21	12.2	?	-10.5%	39.5	?	-26.6%
Clc1ccc(Oc2cnc3ccccc3n2)cc1	20.5*	-0.7%	26.0%	32.9*	-5.9%	1.9%
COc1ccc(C(=O)CC(=O)C(=O)Nc2ccccc2OC)cc1	7.5	4.4%	-7.6%	27.1	.	.
COc1ccc(NC(=O)C2C3C=CC4(O3)C2C(=O)N(CCCN2CCCCC2)C4C(=O)NC2CCCC(C)C2C)cc1 (centres undefined)	-1.1	-26.8%	-10.3%	2.8	-25.0%[46.1 µM]	-34.2%[46.1 µM]
O=C(O)C1Cc2ccccc2CN1C(=O)c1ccco1 (centres undefined)	11.6*	1.2%	-9.4%	.	.	.
COc1ccc(CNC(=O)C2CCN(S(=O)(=O)c3cc(OC)ccc3OC)CC2)cc1	-2.1	-22.4%	20.0%	-7.4	-10.2%	-19.2%
O=C1NC(=O)N(c2ccccc2)C(=O)/C1=C\c1ccc2c3c(cccc13)CC2	2.5	-4.2%	.	11.7	.	.
O=c1oc2ccc(Cl)cc2nc1/C=C(\O)c1cccs1	61.5*	-22.7%	23.5%	56.4*	?	?
CCC(=NC1CC1)c1c(O)n(C2CCCCC2)c(=O)[nH]c1=O	10.0	13.0%	16.0%	12.6	6.1%	-49.4%
CCC(=NCCc1ccccc1)c1c(O)[nH]c(=O)[nH]c1=O	1.1	0.316µM*	-16.0%	-4.1	0.4%	0.3%
Cn1cc(-c2cc3n(n2)CCC(=O)N3CCCC(=O)Nc2ccccc2Cl)c2ccccc21	.	.	-26.9%	.	.	-24.6%[46.1 µM]
CC(C)Oc1ccc(-c2cc(C(=O)NCCN3CCOCC3)c3ccccc3n2)cc1	29.6*	10µM*	11.4%	61.1	-4.6%	-11.1%
COC(=O)c1cc(-c2ccccc2)n[nH]1	10.5	-2.1%	47.1%	22.4	4.3%	9.9%
CC(C)(C)C(=O)NC(=S)NCCc1ccccc1	39.4*	-6.4%	20.3%	90.5*	?	18.9%
CCCCc1ccc(C(=O)c2c(N)c(C(=O)Nc3cccc(OC)c3)c3ccccn23)cc1	.	.	0.0%	.	-1.4%[46.1 µM]	3.6%[46.1 µM]
C/C(=N\NC(=O)c1cccc([N+](=O)[O-])c1)c1cccc(NC(=O)C2CC2)c1	16.7*	?	-2.0%	14.0	1.7%[46.1 µM]	-12.8%
C=CCn1c(SCC(=O)Nc2cc(Cl)ccc2C(=O)O)nc2sc(C)c(C)c2c1=O	.	15.9%	-18.4%	.	.	.
OC[C@@H]1CN(Cc2ccc(-c3ccccc3)cc2)C[C@H](n2cnc3c(NCc4ccc(F)cc4)ncnc32)O1	.	.	28.2µM*	.	.	.
O=S(=O)(c1cccc2nsnc12)N1CCN(Cc2ccccc2)CC1	-3.7	11.5%	-14.5%	-1.2	-1.5%	2.5%
CCOc1ccc(C(=O)C(CN2CCOCC2)c2ccccc2)cc1 (centres undefined)	-2.7	?	?	15.1	6.51µM*	25.9µM*
Cc1cccc(N2CCN(C(=O)C3CCN(S(=O)(=O)c4cccc5nsnc45)CC3)CC2C)c1 (centres undefined)	-3.5	11.2µM*	25.1µM*	1.0	?	?
COc1cc2ccccc2c2c1CCCC2=O	1.9	12.6µM*	-2.0%	-18.5	4.9%	?
SMILES	CHX counter	HCV inh	FMDV antiviral	Shiga inhibitor	MARV entry inh	LASV entry inh
COc1ccc(C)cc1Nc1n[n+](C)c(-c2ccc(C(=O)O)cc2)s1	-2.6	.	.	-5.8	.	.
Cc1ccc(NC(=O)c2sc3nc(C)cc(C)c3c2N)cc1	50.8*	?	29.1%	124.9*	?	?
CCCCc1nnc(NC(=O)c2ccc3c(=O)n4c(nc3c2)CCC4)s1	.	-28.1%	-1.0%	.	-0.8%[46.1 µM]	-1.8%
C[C@@H](C(=O)Nc1nc(-c2ccccn2)cs1)N1C(=O)C2CCCCC2C1=O (some centres undefined)	-2.4	-9.6%	0.0%	-7.7	1.8%	?
CC(=O)OC(C)(C)/C=C/C(=O)[C@](C)(O)C1[C@H](O)C[C@@]2(C)C3CC=C4C(C=C(O[C@@H]5O[C@H](CO)[C@@H](O)[C@H](O)[C@H]5O)C(=O)C4(C)C)[C@]3(C)C(=O)C[C@]12C (some centres undefined)	.	-47.6%[8.37 µM]	0.0%	.	.	.
O=C(N[C@H]1CCC(=O)N([C@H](CSc2ccc(Br)cc2)Cc2ccccc2)CC1)OCc1ccccc1	.	?	-8.3%	.	.	.
CCOC(=O)C1C(=O)N(C(=O)c2ccc(OC)cc2)CC1c1ccccc1 (centres undefined)	9.6*	?	-8.3%	16.5	4.0%	17.5%
O=C(Nc1ccc(Oc2ccccc2)nc1)C1CCN(Cc2cccc(F)c2)CC1	12.6	.	?	1.2	?	-15.2%
O=C1C(=O)N(Cc2cccnc2)C(c2cccc(O)c2)/C1=C(\O)c1ccc2c(c1)OCCO2 (centres undefined)	24.5*	14.9%	-6.4%	74.2*	.	.
CC(=O)Nc1cc(C(F)(F)F)ccc1OCCOc1ccccc1	.	10µM*	-28.3%	.	-2.9%	-0.1%
C=CCn1cc(C(=O)OC)c(=O)c2cc(S(=O)(=O)N3CCC(C)CC3)ccc21	-1.1	3.5%	18.7%	-8.7	-17.3%	-2.7%
CN1CCN(C(=O)c2ccc(COc3ccc(C(C)(C)C)cc3)o2)CC1	49.4*	-19.0%	-1.9%	65.5*	-31.0%	-13.6%
COc1ccc2[nH]c(C(=O)N/N=C/c3ccc(OC)c(O)c3)cc2c1	12.0	-13.9%	7.4%	20.4	?	5.62µM*
CCc1csc(CNC(=O)C2CCC(=O)N(Cc3cccc(OC)c3)C2)n1 (centres undefined)	.	.	-8.6%	.	.	.
Cc1occc1-c1nnc(SCC(=O)N(C)C)o1	32.6*	21.1%	60.5%	54.4	20.4%	?
O=P(CCCCCCCCCP(=O)(c1ccccc1)c1ccccc1)(c1ccccc1)c1ccccc1	3.2	14.1µM*	?	-25.7	?	?
O=C(Cn1c(=O)oc2ccccc21)Nc1nnc(N2CCCCCC2)s1	4.2	14.3%	-23.6%	5.5	.	.
CNCCc1ccccn1	-1.9	-19.9%[8.37 µM]	0.0%	0.3	5.3%	4.0%
COc1ccc(NC(=O)c2cccc(N3C(=O)c4cccc([N+](=O)[O-])c4C3=O)c2)cc1	24.3*	8.7%	-5.1%	25.7	.	.
N#Cc1ccc(C(=O)Nc2ccn(-c3ccccc3)n2)cc1	-2.5	?	-22.1%	-1.2	?	0.6%
CC1(C)CCc2cc(-c3ccn(S(=O)(=O)c4ccccc4Cl)n3)ccc2O1	16.5*	?	15.8%	38.4	2.2%[14.2 µM]	-1.9%
